# Experimental data: PubChem BioAssay (EPA / NIEHS)
# Active and inactive are the calls of the source. How the source made its calls: active means hit-call score of the fitted dose curve at least 0.9, where 1 is the maximum; inactive means score below 0.9.
# Test: CCTE_Shafer_MEA_acute_burst_number: CCTE's Neural Acute Assay for Single-Electrode Bursts, Shafer Lab (AID 2284013)
# Experimental: CCTE_Shafer_MEA_acute assay is conducted using Axion Biosystems 48 well microelectrode array (MEA) plates and Maestro recording system. Each well of the MEA plate contains a grid of 16 microelectrodes embedded in the culture surface. Electrically active cells, such as neurons, can be cultured over the electrodes, and electrical activity in these cells can be recorded extracellularly. The spontaneous firing of neurons is captured from each electrode on a microsecond timescale providing both temporally and spatially precise data. […] The CCTE_Shafer_MEA_acute assay uses primary cultures of rat cortical neurons. As these cultures mature over time, neural networks develop functional activity and form cohesive networks in which electrical activity can be highly coordinated. Baseline 40-minute recordings are made on days post-plating 13 or 15, followed by a secondary 40-minute recording after chemical exposure.CCTE_Shafer_MEA_acute_burst_number is a component of the CCTE_Shafer_MEA_acute assay. It measures the total number of single-electrode bursts (temporally-clustered groups of action potential firing) during a recording in a microelectrode array (MEA) using Axion Biosystems Maestro 768 channel amplifier with the AxIS adaptive spike detector. The recordings before and after chemical treatment are used to calculate a percent change in the burst number in each well.Data from the assay component CCTE_Shafer_MEA_acute_burst_number was analyzed into 1 assay endpoint. This assay endpoint, CCTE_Shafer_MEA_acute_burst_number, was analyzed in the negative analysis fitting direction relative to DMSO as the negative control and baseline of activity. Using a type of functional reporter, gain or loss-of-signal activity can be used to understand electrical activity.
# Spontaneous activity in the cortical cultures was recorded using an Axion Biosystems Maestro 768 channel amplifier and Axion Integrated Studios (AxIS) v1.8 (or later) software. The amplifier recorded from all channels simultaneously (gain = 1200 x; sampling rate = 12.5 kHz/channel): raw signals were filtered with a Butterworth band-pass filter (300-5000 Hz), which filters out slower local field potentials leaving only fast potentials, i.e., "spikes", arising from extracellular currents associated with action potentials (Pine 2006; Wheeler and Nam 2011). On-line spike detection of filtered signals was conducted with the AxIS adaptive spike detector, using a threshold of 8x the root mean squared (rms) noise on each channel. Any electrodes with rms noise levels greater than 5 uV were grounded (e.g., no data were recorded). Once grounded, an electrode was grounded for the duration of the experiment. All recordings were conducted at 37 C. Wells were deemed usable if on the day of the exposure >/= 10 electrodes were active (defined as >/= 5 spikes/min). On DIV 13 or 15, a minimum of three wells from one cortical culture preparation were treated with each compound (0.03-40 uM). Prior to recording baseline activity, each mwMEA plate was placed in the Maestro at 37 C and allowed to sit for 20 min while firing rates stabilized. Baseline activity (40 min) was recorded before the addition of each compound. An additional 40 min of spontaneous activity was recorded in the presence of each compound. Changes in network parameters relative to baseline were assessed following compound treatment.
SMILES,AC50,outcome
CCCN(CCC)c1c([N+](=O)[O-])cc(S(N)(=O)=O)cc1[N+](=O)[O-],4690 nM (active),–
CC(C)Oc1cc(-n2nc(C(C)(C)C)oc2=O)c(Cl)cc1Cl,–,inactive
C=CCC1=C(C)C(OC(=O)C2C(C=C(C)C)C2(C)C)CC1=O (stereo not drawn),–,inactive
COP(=S)(OC)Oc1nc(Cl)c(Cl)cc1Cl,–,inactive
CCCCNC(=O)OCC#CI,–,inactive
N#CC(CCc1ccc(Cl)cc1)(Cn1cncn1)c1ccccc1 (stereo not drawn),–,inactive
CNC(=O)ON=CC(C)(C)SC,–,inactive
N#Cc1nn(-c2c(Cl)cc(C(F)(F)F)cc2Cl)c(N)c1S(=O)C(F)(F)F (stereo not drawn),–,inactive
COP(N)(=O)SC (stereo not drawn),–,inactive
CC(C)(C)c1ccc(CSc2cnn(C(C)(C)C)c(=O)c2Cl)cc1,19 nM (active),–
CO/C=C(/C(=O)OC)c1ccccc1Oc1cc(Oc2ccccc2C#N)ncn1,–,inactive
CCNc1nc(Cl)nc(NC(C)C)n1,–,inactive
Cc1ccc(-c2c(Cl)nc(C#N)n2S(=O)(=O)N(C)C)cc1,–,inactive
OC(c1ccc(Cl)cc1)(c1cncnc1)c1ccccc1Cl (stereo not drawn),882 nM (active),–
CS/C(C)=N/OC(=O)N(C)SN(C)C(=O)O/N=C(\C)SC,–,inactive
C=CCC1=C(C)[C@@H](OC(=O)[C@@H]2[C@@H](C=C(C)C)C2(C)C)CC1=O,4020 nM (active),–
Fc1ccc(Oc2ccnc3cc(Cl)cc(Cl)c23)cc1,–,inactive
CC(Oc1ccc(Cl)cc1Cl)C(=O)O (stereo not drawn),–,inactive
CC1COC(Cn2cncn2)(c2ccc(Oc3ccc(Cl)cc3)cc2Cl)O1 (stereo not drawn),5260 nM (active),–
COC(=O)N(OC)c1ccccc1COc1ccn(-c2ccc(Cl)cc2)n1,94.2 nM (active),–
O=C(O)c1nc(Cl)ccc1Cl,–,inactive
COc1ccc(C(c2ccc(OC)cc2)C(Cl)(Cl)Cl)cc1,–,inactive
CCOP(=S)(OCC)SCn1c(=O)oc2cc(Cl)ccc21,–,inactive
CCCC1COC(Cn2cncn2)(c2ccc(Cl)cc2Cl)O1 (stereo not drawn),–,inactive
COC(=O)C(C)Oc1ccc(Oc2ccc(Cl)cc2Cl)cc1 (stereo not drawn),–,inactive
CON(C)C(=O)Nc1ccc(Cl)c(Cl)c1,–,inactive
C#CCOS(=O)OC1CCCCC1Oc1ccc(C(C)(C)C)cc1 (stereo not drawn),–,inactive
Cc1c(F)c(F)c(COC(=O)C2C(/C=C(\Cl)C(F)(F)F)C2(C)C)c(F)c1F (stereo not drawn),226 nM (active),–
